SMILES strings stand for the structures. “And” between values parts separate entries of the source, which are not always exact repeats. Identical values can stand only once. Out of some 16,000 compounds screened, about 2,600 (16%) were called active. Not shown: some 20% with an inconclusive outcome. The call rests on the fitted dose curve; in most records, active means well fitted curve in the direction sought with a large enough effect; inconclusive means small, poorly fitted or top-dose-only effect, or effect the other way; inactive means no such curve, though single readings can be large or run the other way. For the sample, actives were picked, then their nearest neighbours and some compounds at random. Some structures have more than one record in an assay (separate samples or runs), and their calls can disagree.

A word on the AC50: it is the concentration at which the activity in the assay is half-maximal.
On the % scale 0 is the no-effect control and ±100 the full control effect.

Cytochrome P450 2D6 (Homo sapiens), sequence (P10635 whole entry, looked up): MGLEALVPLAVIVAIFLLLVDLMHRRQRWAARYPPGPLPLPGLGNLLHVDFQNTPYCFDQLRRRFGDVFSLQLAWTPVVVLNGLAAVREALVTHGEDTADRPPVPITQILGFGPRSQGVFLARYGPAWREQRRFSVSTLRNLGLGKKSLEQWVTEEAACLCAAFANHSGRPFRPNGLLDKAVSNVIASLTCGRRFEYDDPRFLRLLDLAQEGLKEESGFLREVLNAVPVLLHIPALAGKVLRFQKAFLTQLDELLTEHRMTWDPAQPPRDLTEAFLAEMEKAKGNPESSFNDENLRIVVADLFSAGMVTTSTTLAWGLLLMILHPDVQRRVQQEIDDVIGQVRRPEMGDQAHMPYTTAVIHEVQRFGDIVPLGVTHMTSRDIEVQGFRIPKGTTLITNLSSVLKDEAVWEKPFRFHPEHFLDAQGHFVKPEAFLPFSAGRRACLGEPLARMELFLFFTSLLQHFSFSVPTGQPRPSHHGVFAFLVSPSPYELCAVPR

The assay concerns the target Cytochrome P450 2D6 (Homo sapiens) (UniProt P10635). As to the kind of experiment: Cytochrome panel assay with activity outcomes. Particulars: recombinant CYP, pro-luciferin dealkylation, luminescence, p450-cyp2d6; series mostly up to 57.1 µM.
For `COCCNC(=S)NC1CC2CCCC(C1)N2Cc1cccs1` (stereo not given), the AC50 is 0.398 µM (active).
Consider `NN=C(N)N`, for which the AC50 entry is “inactive”.
Take `O=C(NCP(=O)(O)O)c1cccnc1`: the activity, negative = inhibition is -2.73% [at 11.4 µM] (inactive).
Same read-out and setting: the same measure for `NS(=O)(=O)c1cc([C@@]2(O)NC(=O)c3ccccc32)ccc1Cl`: 4.03% [at 25.6 µM] (inactive).
Turning to `N[C@H](Cc1c[nH]c2ccccc12)P(=O)(O)O`, the activity, negative = inhibition is -0.254% [at 11.4 µM] (inactive).
Same read-out and setting: the same measure for `COc1cc(CCN)c(OC)c(OC)c1`: 0.204% [at 11.4 µM] (inactive).
For `CN1CCc2nc3sc(C(=O)NC(C)(C)C)c(N)c3cc2C1`, the AC50 result is “inactive”.
Still for that read-out and setting: the same measure for `CCCn1c(=O)c2[nH]c(C3CCCC3)nc2n(CCCOC(=O)c2ccc(S(=O)(=O)F)cc2)c1=O`: “inactive”.
On the same count and under the same terms, the same measure for `C[C@H](N)[C@H](O)c1ccc(O)c(O)c1`: “inactive”.
As to `C=CCN1C(=O)NC(=O)/C(=C/c2cccn2C)C1=O`, the AC50 entry is “inactive”.
Still for that read-out and setting: the same measure for `COc1ccc2[nH]c3c(c2c1)CCNC3`: 12.6 µM (active); for `Cc1ccc2c(c1)C1CN(C)CCC1N2C(=O)Nc1cccc(Cl)c1` (stereo not given): 1 µM (active).
Still for that read-out and setting: the same measure for `C[C@](N)(CCP(=O)(O)O)C(=O)O`: “inactive”.
Same read-out and setting: the same measure for `Clc1ccc([C@@H](OCCN2CCCCC2)c2ccccc2)cc1`: 0.0158 µM (active).
With `O=P(O)(O)CCP(=O)(O)O`, the activity, negative = inhibition is 10.1% [at 11.4 µM] (inactive).
Regarding `CCN(CC)c1ccc(/C=C2/C(=O)NC(=O)N(CC3CCCO3)C2=O)cc1` (stereo not given), the AC50 entry was “inactive”.
Consider `Nc1nnnn1CCO`, for which the activity, negative = inhibition is 3.8% [at 11.4 µM] (inactive).
Same read-out and setting: the same measure for `COc1cc2c3cc1Oc1c(O)c(OC)cc4c1[C@@H](Cc1ccc(cc1)Oc1cc(ccc1O)C[C@H]3N(C)CC2)N(C)CC4`: 0.972% [at 11.4 µM] (inactive).
Take `COC(=O)[C@H]1[C@H](c2ccccc2)C(=O)[C@@]2(O)c3ccccc3O[C@@]12c1ccccc1`: the activity, negative = inhibition is 1.53% [at 11.4 µM] (inactive).
With `CCOP(=O)(OCC)C(NC(=O)C(Cl)Cl)C(Cl)(Cl)Cl` (stereo not given), the AC50 result is “inactive”.
Same read-out and setting: the same measure for `C/C(=C\C=C/[C@@H](C)C(=O)O)[C@H]1CN[C@H](C(=O)O)[C@@H]1CC(=O)O`: “inactive”.
Consider `CCN(CC)CCO[C@H]1CC[C@@]2(C)C(=CC[C@@H]3[C@H]2CC[C@]2(C)C(=O)CC[C@H]32)C1`, for which the AC50 is 0.0794 µM (active).
Still for that read-out and setting: the same measure for `O=c1[nH]oc2c1CCNC2`: “inactive”.
Same read-out and setting: the same measure for `CCCN(CCC)[C@@H]1CCc2cccc(O)c2C1`: 3.16 µM (active) and inactive and 794 nM (active); for `CCCN(CCC)[C@H]1CCc2c(F)ccc(O)c2C1`: 631 nM (active) and 1.58 µM (active).
Still for that read-out and setting: the same measure for `C[N+]1([O-])[C@@H]2CC[C@H]1CC(OC(=O)[C@@H](CO)c1ccccc1)C2` (stereo not given in full): “inactive”.
`COc1ccc2c(c1O)-c1c(OC)c(OC)cc3c1[C@H](C2)N(C)CC3`: the AC50 entry is “inactive”.
Regarding `c1ccc(N2CC[C@@]3(CCCNC3)C2)nc1`, the AC50 result is “inactive”.
For the compound `C[C@H](N[C@@H](C)CCc1ccccc1)[C@H](O)c1ccc(O)cc1`, the AC50 was 2 µM (active).
Take `CCC[C@@](C)(COC(N)=O)COC(=O)NC(C)C`: the AC50 result is “inactive”.
Same read-out and setting: the same measure for `C(=C/c1ccccc1)/CN1CCN(CCOC(c2ccccc2)c2ccccc2)CC1`: 5.01 µM (active); for `COc1cc(CN2CCN(C(=O)COc3ccccc3)CC2)cc(OC)c1OC`: “inactive”.
Take `Cc1cc2c(C(F)(F)F)cc(=O)oc2c2c1NCCC2`: the AC50 entry was “inactive”.
The same measure, in the same setting: the same measure for `COc1ccccc1N1CCNCC1`: “inactive”; for `COC(=O)[C@@H]1[C@@H]2C[C@H]3c4[nH]c5cc(OC)ccc5c4CCN3C[C@@H]2C[C@H](OC(=O)/C=C\c2cc(OC)c(OC)c(OC)c2)[C@H]1OC`: “inactive”; for `CCCCn1c(O)c(C(CC)=Nc2ccc(OC)cc2OC)c(=O)[nH]c1=O`: 12.6 µM (active).
The same measure, in the same setting: the same measure for `COc1cc(-c2ccc(=O)[nH]n2)ccc1OC(F)F`: “inactive”; for `CCOC(=O)c1ncn2c1[C@H]1CCCN1C(=O)c1cc(OC)ccc1-2`: “inactive”.
Regarding `COC(=O)[C@@H]1[C@@H](O)[C@@]2(O)c3c(OC)cc(OC)cc3O[C@@]2(c2ccc(OC)cc2)[C@H]1c1ccccc1`, the activity, negative = inhibition is 18.2% [at 11.4 µM] (inactive).
In the case of `C=C[C@]12CN(C)[C@H]3C1[C@@]1(C(=O)Nc4ccccc41)[C@H]1C[C@H]2[C@H]3CO1`, the AC50 entry was “inactive”.
Regarding `C[C@@H]1O[C@@H](O[C@H]2C[C@@H](O)[C@]3(CO)[C@@H]4[C@@H](O)C[C@]5(C)[C@H]([C@@H]6COC(=O)C6)CC[C@@]5(O)[C@H]4CC[C@@]3(O)C2)[C@H](O)[C@H](O)[C@@H]1O`, the AC50 entry was “inactive”.
On the same count and under the same terms, the same measure for `N[C@H](CCCCCP(=O)(O)O)C(=O)O`: “inactive”; for `O=C(c1ccccc1F)c1cn(Cc2ccccc2)c2ccccc12`: “inactive”.
The same measure, in the same setting: the same measure for `C#CCN(C)[C@H](C)Cc1ccccc1`: “inactive”; for `C=C(C)[C@H]1CC[C@]2(CO)CC[C@]3(C)[C@@H](CC[C@H]4[C@@]5(C)CC[C@@H](O)C(C)(C)[C@@H]5CC[C@@]43C)[C@H]12`: “inactive”.
Consider `COc1cc2c3cc1Oc1cc(ccc1O)C[C@@H]1c4c(cc(OC)c(O)c4Oc4cccc(c4)C[C@H]3N(C)CC2)CC[N+]1(C)C`, for which the activity, negative = inhibition was 2.51% [at 25.6 µM] (inactive).
In the case of `Cc1cc(C)cc(NC(=S)NC2CC3CCC(C2)N3Cc2ccco2)c1` (stereo not given), the AC50 is 17.8 µM (active).
Same read-out and setting: the same measure for `C=CCN1C[C@H](C)N([C@@H](c2ccccc2)c2ccc(C(=O)N(CC)CC)cc2)C[C@H]1C`: “inactive”; for `O=C(NC1CCCCC1)NC1CC2CCC(C1)N2Cc1nnnn1Cc1ccc2c(c1)OCO2` (stereo not given): 6.31 µM (active).
Same read-out and setting: the same measure for `COc1ccc(C[C@@H](N)c2ccc(OC)cc2)cc1`: 0.631 µM (active); for `NC(=O)CN1CCCC1=O`: “inactive”.
With `CS(=O)(=O)N1CCCC(C(=O)N2CCC3(CC2)OCCO3)C1` (stereo not given), the AC50 entry was “inactive”.
Regarding `CN1C2CCC1CC(OC(=O)c1ccc(Cl)cc1)C2` (stereo not given), the AC50 was 0.224 µM (active).
For the compound `CC1=C(CC[C@H](C)CO)O[C@@H]2C[C@@H]3[C@H]4CC[C@H]5C[C@@H](O)CC[C@]5(C)[C@@H]4CC(=O)[C@@]3(C)[C@@H]12`, the activity, negative = inhibition is -3.67% [at 11.4 µM] (inactive).
For `CN1[C@@H]2CC[C@H]1CC(O[C@@H](c1ccccc1)c1ccc(Cl)cc1)C2` (stereo not given in full), the AC50 is 1.26 µM (active) and 1.58 µM (active).
Still for that read-out and setting: the same measure for `CC[C@@H](CO)Nc1nc(NCc2ccccc2)c2ncn(C(C)C)c2n1`: 31.6 µM (active); for `COc1cc2c(cc1OC)[C@@H]1C(=O)c3ccc4c(c3O[C@@H]1CO2)C=CC(C)(C)O4`: 0.0631 µM (active); for `C[C@@]12CC[C@H]3[C@@H](CC[C@@H]4C[C@H](O)CC[C@]43C)[C@H]1CC[C@H]2O`: “inactive”.
Still for that read-out and setting: the same measure for `N[C@@H](CCCP(=O)(O)O)C(=O)O`: “inactive”.
Regarding `CC(C)(O)/C=C\C(=O)[C@](C)(O)[C@H]1[C@H](O)C[C@]2(C)[C@@H]3CC=C4[C@@H](C=C(O)C(=O)C4(C)C)[C@]3(C)C(=O)C[C@@]12C`, the activity, negative = inhibition is -2.8% [at 11.4 µM] (inactive).
With `N#C/C(=C\c1ccc(O)c(O)c1)C(=O)NCCCNC(=O)/C(C#N)=C/c1ccc(O)c(O)c1`, the AC50 entry was “inactive”.
For the compound `c1ccc(CCCCN2CCC(c3ccccc3)CC2)cc1`, the AC50 is 0.0398 µM (active).
On the same count and under the same terms, the same measure for `CCCC(CCC)C(=O)O`: “inactive”.
For `C=CCn1c(O)c(C(C)=NCCCN2CCOCC2)c(=O)[nH]c1=O`, the AC50 entry is “inactive”.
Same read-out and setting: the same measure for `CCOC(=O)N1CCC(NC(=O)CCc2nc(C3=CCN(C)CC3)no2)CC1`: “inactive”; for `CC(=O)OCC1=C(C(=O)[O-])N2C(=O)[C@@H](NC(=O)CCC[C@@H](N)C(=O)[O-])[C@@H]2SC1.[Zn+2]`: “inactive”.
Still for that read-out and setting: the same measure for `Oc1ccc(CCNCc2cc3c(cc2Br)OCO3)cc1`: 0.316 µM (active).
With `COC(=O)C1=CCCN(C)C1`, the AC50 result was “inactive”.
Regarding `CCCCn1c(N)c(C(=O)NCc2cccs2)c2nc3ccccc3nc21`, the AC50 is 20 µM (active).
Consider `Cc1nc(-c2ccc(-c3ccc(C(=O)N4CCc5cc6c(cc54)C4(CCN(C)CC4)CO6)cc3)c(C)c2)no1`, for which the AC50 is 31.6 µM (active).
As to `COc1ccc2c(c1)[C@]13CCCC[C@@H]1[C@H](C2)N(C)CC3`, the AC50 is 2.51 µM (active).
For the compound `C[C@H]1CC[C@@]2(NC1)O[C@@H]1C[C@H]3[C@@H]4CC[C@@H]5C[C@@H](O)CC[C@@]5(C)[C@@H]4CC[C@]3(C)[C@@H]1[C@@H]2C`, the AC50 entry was “inactive”.
Still for that read-out and setting: the same measure for `CC(C)(c1ccc(OC[C@@H]2CO2)cc1)c1ccc(OC[C@H]2CO2)cc1`: “inactive”; for `O=C1CS[C@@H](c2ccccc2Cl)c2cc(Cl)ccc2N1`: “inactive”.
For `CN1CCC2(CC1)CCN(C(=O)Oc1ccccc1)CC2`, the AC50 result was “inactive”.
Still for that read-out and setting: the same measure for `NCCc1c[nH]c2ccc(C(N)=O)cc12`: “inactive”.
Still for that read-out and setting: the same measure for `N[C@H](Cc1ccc(N(CCCl)CCCl)cc1)C(=O)O`: “inactive”; for `O=C1CCCN1CC#CCN1CCCC1`: “inactive and 7.94 µM (active)”; for `CC1=C(O)C(=O)[C@H]2O[C@@H]2C1=O`: “inactive”.
On the same count and under the same terms, the same measure for `C[N+](C)(C)CC#CCN1CCCC1=O`: “inactive and 3.98 µM (active)”.
With `CCC1(CCSC(=N)N)C(=O)NC(=O)NC1=O`, the activity, negative = inhibition is 12.5% [at 11.4 µM] (inactive).
As for `O=c1[nH]cnc2[nH]cc(CN3CCCCC3)c12`, the activity, negative = inhibition is 7.9% [at 11.4 µM] (inactive).
Still for that read-out and setting: the same measure for `CC1=C2C(=O)[C@@H]3[C@@H](CC=C4C[C@@H](O)CC[C@@]43C)[C@H]2CC[C@@]12O[C@H]1C[C@H](C)CN[C@H]1[C@@H]2C`: 9.41% [at 11.4 µM] (inactive).
Consider `CCN(CC)CCn1ncc2c(N)ncnc21`, for which the activity, negative = inhibition was 4.3% [at 11.4 µM] (inactive).
The same measure, in the same setting: the same measure for `CCN1C[C@]2(COC)CC[C@H](O)[C@@]34[C@@H]5C[C@H]6[C@@H](OC)[C@H]5[C@](O)(C[C@@H]6OC)[C@@](O)([C@@H](OC)[C@H]23)[C@@H]14`: 11.1% [at 25.6 µM] (inactive).

The values above are taken from PubChem BioAssay AID1851 (National Center for Advancing Translational Sciences (NCATS), 2009).
